Structures are written as SMILES. Values joined by “and” are separate entries in the source; they are usually repeats but may differ in a detail not shown here. Equal values may be shown once. Inconclusive results are not listed. Active and inactive are the calls of the source. How the source made its calls: active means hit-call score of the fitted dose curve at least 0.9, where 1 is the maximum; inconclusive means response in the unintended direction; inactive means score below 0.9.

Assay [1] concerns the target Cellular tumor antigen p53 (Homo sapiens) (UniProt P04637). Kind of assay: TOX21_p53_BLA_p5_ratio: Tox21 HCT-116 p53 Agonism Beta-lactamase Assay, Ratio, Phase 5 (AID 2283599). The gist of the method:
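HCT-116 cells carrying a p53-inducible beta-lactamase reporter were seeded at 4000 cells/well and dosed after 5 h with compound in DMSO (217-fold dilution). After 16 h at 37C, CCF4-AM substrate was added for 2 h, and the 460/530 nm emission ratio was scored as gain-of-signal versus DMSO.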

Assay [2] in a line: TOX21_p53_BLA_p5_viability: Viability Assessment in the Tox21 HCT-116 p53 Agonism Beta-lactamase Assay, Phase 5 (AID 2283600). The gist of the method:
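Decreased CellTiter-Glo luminescence denotes lost viability. Exposure: 16 h at 37C, 5% CO2, with compounds from DMSO stocks diluted 217-fold in wells of 4000 cells.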

Assay [3] deals with Cellular tumor antigen p53 (Homo sapiens) (UniProt P04637). The experiment in a line: TOX21_p53_BLA_p4_ratio: Tox21 HCT-116 p53 Agonism Beta-lactamase Assay, Ratio, Phase 4 (AID 2283601). The gist of the method: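 HCT116 cells carrying an inducible beta-lactamase reporter were plated at 4000 cells/well, rested 5 h, then exposed to compounds in DMSO (217-fold dilution) for 16 h at 37C. CCF4-AM substrate was loaded 2 h at room temperature; 460/530 nm emission ratio scored gain-of-signal versus DMSO.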

Assay [4] in a line: Tanguay_ZF_120hpf_MORT_legacy: (Legacy) Oregon State University Tanguay Lab 120 Hour Post-fertilization zebrafish Assay for Mortality (AID 2283633).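 On AC50: fitted as increase in binary mortality versus DMSO negative control.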 The gist of the method:
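Dechorionated Tropical 5D wild-type zebrafish embryos, one per well from 6 hpf, static exposure in 0.64% DMSO at 28C until 120 hpf. Mortality scored as binary by brightfield microscopy at 24 and 120 hpf.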

The nature of assay [5]: Tanguay_ZF_120hpf_YSE_legacy: (Legacy) Oregon State University Tanguay Lab 120 Hour Post-fertilization zebrafish Assay for Yolk Sac Edema (AID 2283634). The gist of the method: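 Dechorionated Tropical 5D wild-type zebrafish embryos were exposed statically, one per well, from 6 to 120 hpf at 28C in 0.64% DMSO. Yolk sac edema was scored present/absent by brightfield at 120 hpf, and dead embryos were excluded.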

Assay [6] is described as follows: Tanguay_ZF_120hpf_AXIS_legacy: (Legacy) Oregon State University Tanguay Lab 120 Hour Post-fertilization zebrafish Assay for Body Axis Malformation (AID 2283635). The gist of the method: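 Dechorionated wild-type Tropical 5D zebrafish embryos, one per well, statically exposed from 6 hpf to 120 hpf at 28C in 0.64% DMSO final. Body axis malformation scored present/absent by brightfield microscopy at 120 hpf; dead embryos excluded.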

Assay [7] can be described thus: Tanguay_ZF_120hpf_JAW_legacy: (Legacy) Oregon State University Tanguay Lab 120 Hour Post-fertilization zebrafish Assay for Jaw Malformation (AID 2283638). The gist of the method: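 Dechorionated Tropical 5D wild-type zebrafish embryos, one per well, exposed statically from 6 hpf to 120 hpf at 28C in 0.64% DMSO. Jaw malformation was scored by brightfield microscopy as present or absent. It was not scored in dead embryos.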

Assay [8] in a line: Tanguay_ZF_120hpf_OTIC_legacy: (Legacy) Oregon State University Tanguay Lab 120 Hour Post-fertilization zebrafish Assay for Otic Vesicle Malformation (AID 2283639). The gist of the method: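 Brightfield scoring at 120 hpf, binary present/absent; DMSO negative control, 5uM trimethyltin chloride positive control. Static exposure at 28C, final DMSO 0.64% (vol/vol). Dead embryos not scored for malformation.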

Assay [9] is described as follows: Tanguay_ZF_120hpf_PE_legacy: (Legacy) Oregon State University Tanguay Lab 120 Hour Post-fertilization zebrafish Assay for Pericardial Edema (AID 2283640). The gist of the method: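 Tropical 5D wild-type zebrafish embryos were statically exposed until 120 hpf at 28C, with 0.64% DMSO final. Pericardial edema was scored by brightfield as present or absent; endpoints were not scored in dead embryos.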

Assay [10] can be described thus: Tanguay_ZF_120hpf_PIG_legacy: (Legacy) Oregon State University Tanguay Lab 120 Hour Post-fertilization zebrafish Assay for Pigmentation Malformation (AID 2283650). The gist of the method: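 Endpoint is incidence of abnormal pigmentation at 120 hpf in dechorionated 5D zebrafish exposed singly from 6 hpf at 28C, DMSO vehicle at 0.64%. Embryos dying by 24 or 120 hpf are excluded from scoring.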

Assay [11] in a line: Tanguay_ZF_120hpf_CIRC_legacy: (Legacy) Oregon State University Tanguay Lab 120 Hour Post-fertilization zebrafish Assay for Circulatory Malformation (AID 2283651). The gist of the method: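 Static exposure, 6–120 hpf, 28C, sealed and dark; one dechorionated 5D embryo/well; DMSO 0.64% v/v final. Binary circulation endpoint by brightfield; dead embryos not scored.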
Assay [12] can be described thus: Tanguay_ZF_120hpf_SWIM_legacy: (Legacy) Oregon State University Tanguay Lab 120 Hour Post-fertilization zebrafish Assay for Swim Bladder Malformation (AID 2283654).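 Further: swim bladder malformation in each larva scored yes or no under brightfield.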 The gist of the method:
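Static waterborne exposure of single dechorionated Tropical 5D zebrafish embryos, 6–120 hpf, 28C, 0.64% DMSO final. Read-out: swim bladder malformation, present/absent, relative to DMSO negative control; trimethyltin chloride 5uM served as positive control.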

A short description of assay [13]: Tanguay_ZF_120hpf_TRUN_legacy: (Legacy) Oregon State University Tanguay Lab 120 Hour Post-fertilization zebrafish Assay for Truncated Body (AID 2283655). The gist of the method:
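Dechorionated Tropical 5D wild-type embryos placed singly from 6 hpf and statically exposed to 120 hpf at 28C, final DMSO 0.64%. Truncated body scored as present/absent by brightfield; not scored in dead embryos.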

The nature of assay [14]: Tanguay_ZF_120hpf_NC_legacy: (Legacy) Oregon State University Tanguay Lab 120 Hour Post-fertilization zebrafish Assay for Notochord and Tail Malformation (AID 2283656). The gist of the method:
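Binary notochord-distortion calls, made by brightfield inspection, form the read-out; activity is fitted in the positive direction against DMSO. Exposure ran statically from 6 to 120 hpf at 28C with 0.64% DMSO.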

Assay [15] is described as follows: Tanguay_ZF_120hpf_PFIN_legacy: (Legacy) Oregon State University Tanguay Lab 120 Hour Post-fertilization zebrafish Assay for Pectoral Fin Malformation (AID 2283648).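 Further: each larva judged yes or no for fin defect by brightfield with dead larvae skipped.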 The gist of the method:
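Scoring of pectoral fin malformation was binary, made at 120 hpf on larvae exposed statically from 6 hpf after enzymatic chorion removal. Activity was fitted upward relative to DMSO controls at 0.64% (vol/vol).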

Assay [16] is described as follows: Tanguay_ZF_120hpf_CFIN_legacy: (Legacy) Oregon State University Tanguay Lab 120 Hour Post-fertilization zebrafish Assay for Caudal Fin Malformation (AID 2283649). The gist of the method: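 Dechorionated Tropical 5D wild-type embryos, one per well from 6 hpf, static exposure to 120 hpf at 28C in 0.64% DMSO. Caudal fin malformation scored by brightfield as present/absent; not scored in dead embryos.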

Sequence of Cellular tumor antigen p53 (Homo sapiens) (P04637 whole entry, looked up): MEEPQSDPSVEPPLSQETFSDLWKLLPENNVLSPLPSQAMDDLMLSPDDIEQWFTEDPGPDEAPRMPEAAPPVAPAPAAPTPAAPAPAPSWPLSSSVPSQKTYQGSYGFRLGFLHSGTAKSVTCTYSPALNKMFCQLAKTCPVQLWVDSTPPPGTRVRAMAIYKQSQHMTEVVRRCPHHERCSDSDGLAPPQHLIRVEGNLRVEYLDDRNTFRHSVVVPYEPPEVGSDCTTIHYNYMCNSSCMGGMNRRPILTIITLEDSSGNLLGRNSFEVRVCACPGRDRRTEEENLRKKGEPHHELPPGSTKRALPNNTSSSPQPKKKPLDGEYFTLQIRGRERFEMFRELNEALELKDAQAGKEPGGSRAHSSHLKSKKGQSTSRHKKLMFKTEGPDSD

For `CC12CC1(C)C(=O)N(c1cc(Cl)cc(Cl)c1)C2=O` (stereo unspecified), the outcome in [1], in assay [2], in [3], in assay [4], in assay [5] and in [6] was inactive. Besides, the outcome in assay [7], in assay [8], in assay [9], in assay [10], in assay [11] and in assay [12] was inactive. Also, the outcome in assay [13] and in assay [14] was inactive.
For `Oc1ccc(-c2ccccc2)cc1`, the outcome in assay [1], in [2] and in assay [3] was inactive.
With `Clc1ccc(C2(Cn3cncn3)CC(Br)CO2)c(Cl)c1` (stereo unspecified), the result in assay [1], in [2] and in assay [3] was inactive.
As for `CCCCCCCCc1ccc(O)cc1`, the outcome in assay [1], in [2], in assay [3], in assay [4], in assay [5] and in assay [6] was inactive. Also, the molecule was called inactive in assay [7], in assay [8], in assay [9], in assay [15], in assay [16] and in assay [12]. The molecule was called inactive in assay [13] and in assay [14].
On to `[O-][Cl+2]([O-])O`, for which the result in assay [1], in assay [2] and in assay [3] was inactive.
Consider `ClC1=C(Cl)[C@]2(Cl)[C@H]3[C@H]([C@H]4C=C[C@H]3C4)[C@@]1(Cl)C2(Cl)Cl`, for which the outcome in assay [1], in [2] and in assay [3] was inactive.
With `C=CC(=O)OCCCCCC(C)C`, the result in assay [1], in [2], in [3], in assay [4], in assay [5] and in [6] was inactive. Further, the result in assay [7], in [8], in [9], in assay [15], in assay [16] and in assay [11] was inactive. Further, the result in assay [12], in assay [13] and in assay [14] was inactive.
For the molecule `C=CC#N`, the outcome in assay [1], in assay [2] and in [3] was inactive.
With `CC(C)(C)c1cc(O)ccc1O`, the outcome in assay [1], in assay [2], in assay [3], in assay [5], in assay [6] and in assay [7] was inactive. For the same molecule, the molecule was called inactive in [8], in assay [9], in assay [15], in assay [16], in [11] and in assay [13]. Further, in [14], the result was inactive. In addition, the AC50 in assay [4] is 32 µM (active).
Take `CCC(C)(C)c1ccc(O)c(C(C)(C)CC)c1`: the AC50 in assay [1] is 22.9 µM (active) and 70.8 µM (active); in assay [2], 22.2 µM (active) and 45.7 µM (active); in assay [3] it was 54.3 µM (active). In addition, the result in [4], in assay [5], in assay [6], in [7], in [8] and in assay [9] was inactive. Also, the molecule was classed as inactive in assay [16], in assay [10], in assay [11], in assay [12] and in assay [13].

For the origin of these results see PubChem BioAssay (EPA / NIEHS).
